Compounds without any hit were thinned out: in the full panel of roughly 83,000, 20% have a hit.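 The test compound was applied at a single concentration to cells in 96-well plates for 48 hours, and percent growth was recorded.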 Values without a mark were called inactive. Calls of active or inactive are those of the source. The calls were made as follows: active = growth percent below 10; inactive = the rest.
Key:
Experiment in all cases: NCI-60 one-dose screen, 48 h (100 = growth as untreated, 0 = no growth, -100 = all killed)
HCT-15 colon = details: 10 µM unless noted
HT29 colon = details: 10 µM unless noted
SNB-75 CNS = details: 10 µM unless noted
SNB-19 CNS = details: 10 µM unless noted
U251 CNS = details: 10 µM unless noted
PC-3 prostate = details: 10 µM unless noted
UACC-62 melanoma = details: 10 µM unless noted
LOX IMVI melanoma = details: 10 µM unless noted
SK-MEL-28 melanoma = details: 10 µM unless noted
EKVX NSCLC = details: 10 µM
SN12C renal = details: 10 µM unless noted
UO-31 renal = details: 10 µM unless noted
TK-10 renal = details: 10 µM unless noted
ACHN renal = details: 10 µM unless noted
CAKI-1 renal = details: 10 µM unless noted
A498 renal = details: 10 µM unless noted
CCRF-CEM leukemia = details: 10 µM
MOLT-4 leukemia = details: 10 µM unless noted
SK-MEL-5 melanoma = details: 10 µM unless noted
SK-MEL-2 melanoma = details: 10 µM unless noted

Compound | growth (HCT-15 colon) | growth (HT29 colon) | growth (SNB-75 CNS) | growth (SNB-19 CNS) | growth (U251 CNS) | growth (PC-3 prostate) | growth (UACC-62 melanoma) | growth (LOX IMVI melanoma) | growth (SK-MEL-28 melanoma) | growth (EKVX NSCLC) | growth (SN12C renal) | growth (UO-31 renal) | growth (TK-10 renal) | growth (ACHN renal) | growth (CAKI-1 renal) | growth (A498 renal) | growth (CCRF-CEM leukemia) | growth (MOLT-4 leukemia) | growth (SK-MEL-5 melanoma) | growth (SK-MEL-2 melanoma)
O=c1c2c(c3ccccc3n1-c1ccccc1)NC(=S)NC2c1ccc(Cl)cc1 (configuration not stated) | 28.6% | 41.5% | 41% | 39.7% | 32.4% | -4.33% (active) | 22.4% | 8.65% (active) | 48.2% | 20% | 50.1% | 47.6% | 10.8% | 52.7% | 33.2% | 50.6% | 7.43% (active) | 25.4% | – | –
CCN(CC)CCNc1ncnc2c1cnn2-c1ccc(Cl)cc1 | 34.8% | 7.44% (active) | 74.4% | 91.2% | 75.5% | 82% | -50.5% (active) | 60% | -40.4% (active) | 82.8% | 80.6% | – | 118% | 92.6% | 61.5% | 73.1% | 50.8% | 92.9% | – | –
COc1cc(-c2nn(-c3ccc(NC(=O)Nc4ccc(Cl)c(C(F)(F)F)c4)cc3)cc2-c2ccncc2)ccc1Cl | 9.82% (active) | -24.4% (active) | -0.838% (active) | 30.5% | -3.64% (active) | – | 6.01% (active) | 11.7% | 18.2% | 3.21% (active) | 26.2% | 24.5% | -3.21% (active) | 5.32% (active) | -5.53% (active) | 6.77% (active) | – | 1.77% (active) | -58.2% (active) | –
CCCCCCCCCCN1CC2CCCCC2C1 (configuration not stated) | 35% | 19.8% | 66.3% | 79.7% | 53.4% | 48.4% | 89.4% | 47.1% | 90.6% | 63% | 75.7% | 65.5% | 81.4% | 80.1% | – | – | 46.1% | 50.2% | – | 95.2%
CCOC(=O)CNS(=O)(=O)CC(=O)c1ccccc1 | 110% | 80.1% | 69.4% | 94.3% | 96.7% | 92% | 95.3% | 104% | 127% | 90.3% | 84.2% | 86.6% | 80.9% | 99.5% | 93% | – | 105% | 109% | – | 128%
C=CC1CN2CCC1CC2C(O)c1ccnc2ccc(OC)cc12 (configuration not stated) | 104% | 98.6% | 78.2% | 96.1% | 103% | – | 100% | 93.3% | 115% | 102% | 98.7% | 60.2% | 108% | 97.9% | 103% | 108% | 106% | 106% | 97.9% | 2.09% (active)
COc1ccc(-c2nc(SCC(C)C)nc(Nc3ccccc3)c2C#N)cc1 | 83.4% | 78.9% | 89% | 81.3% | 50.5% | 86.9% | 88.1% | 80.1% | 112% | 85% | 60.2% | 56.8% | 46.9% | 27.4% | – | 75.2% | 64.6% | 88.2% | – | 111%
CCCCCCCCCCCCOC(=O)/C=C\C(=O)NC(N)=O | 57.9% | 88.6% | 81.5% | 91.6% | 74% | 71.6% | 82% | – | 99.2% | – | 84.3% | 93% | 86.9% | 88.4% | 90.3% | 101% | – | 45.1% | – | 50.7%
Cc1nc(NC(=O)NC2CCCCC2)sc1C(=O)NN | 91.5% | 95.5% | 110% | 102% | 98.5% | – | 90.8% | 93.5% | 102% | 119% | 106% | 84% | -14.2% (active) | 97.8% | 132% | 118% | 112% | 116% | 106% | 21.7%
CC(=O)c1ccc2c(c1)c1ccccc1n2C | 102% | 91.1% | 82.5% | 90.8% | 94.8% | 89.2% | 83.2% | 97.1% | 107% | – | 92.1% | 60.8% | 108% | 110% | 73.5% | -85.3% (active) | 70.6% | 82% | – | 98.4%
CC(C)CCCCCOC(=O)c1ccccc1SSc1ccccc1C(=O)OCCCCCC(C)C | 104% | 122% | 87.2% | 103% | 110% | 88.6% | 96.2% | – | 114% | 103% | 105% | 70.5% | 136% | 103% | 97.3% | 100% | 70.9% | 72.1% | – | –
COc1ccc(C2CC(=O)c3c(O)cc(OC4OC(COC5OC(C)C(O)C(O)C5O)C(O)C(O)C4O)cc3O2)cc1O (configuration not stated) | 101% | 102% | 82.1% | 110% | 104% | – | 111% | 107% | 124% | 100% | 108% | 95.3% | 110% | 117% | 105% | – | 106% | 113% | 104% | -1.88% (active)
O=C1CCNC1 | 101% | 106% | 100% | 102% | 87.4% | 95.7% | 103% | 113% | 102% | – | 103% | 92.1% | 100% | 101% | 113% | 94.9% | – | 98.8% | – | 109%
O=C(/C(Br)=C/c1ccccc1)c1ccccc1 | -21.9% (active) | -66.2% (active) | 80.3% | 96.2% | 5.38% (active) | 87.8% | 8.01% (active) | -92.2% (active) | 42.8% | 109% | – | -62.5% (active) | 3.38% (active) | -71.3% (active) | -28.4% (active) | – | – | -25.2% (active) | – | 15.2%
O=C1c2ccccc2CCc2ccccc21 | 105% | 103% | 91.8% | 100% | 93.1% | – | 95.6% | 93.6% | 106% | 89.4% | 96.7% | 84% | 99.3% | 102% | 90.5% | – | 91.8% | 111% | 98.6% | 102%
CC(=O)Nc1nc(C)c(C(=O)NNS(=O)(=O)c2ccccc2)s1 | 114% | 118% | 88.2% | 105% | 103% | – | 109% | 99.1% | 125% | 113% | 105% | 91.8% | 161% | 115% | 121% | 121% | 114% | 117% | 105% | 2.86% (active)
CCCCCCCCCCCCCCCCCC(=O)Nc1ccc(O)cc1 | 110% | 96.7% | 72% | 118% | 93.4% | 66.6% | 102% | 96.9% | 103% | – | 75.7% | 52.5% | 85.3% | 104% | 95.1% | 109% | – | 26.7% | – | 83.1%
O=C(/C=C/c1ccc(Cl)cc1)c1ccc(Cl)cc1 | 94.3% | 70.2% | 99% | 102% | 93.8% | 96.8% | 90.4% | 66.5% | 99.9% | – | 102% | 76.2% | 78% | 109% | 75.7% | 82.8% | 66.9% | 81% | – | 97.2%

— PubChem BioAssay (NCI)
